Source: PubChem BioAssay AID1159580 (chemical genetic matrix, 2015)
The campaign covered roughly 5,500 compounds. About 2,000 (36%) were called active. Not shown: some 18% with an inconclusive outcome. Cut-off read from the data, not from the text of the source: active = normalized growth mostly below about 0.91 (no sharp cut-off); inconclusive = no clear call, values can overlap the other calls; inactive = mostly above about 0.92. The list shows a part of the results.

Test: chemical genetic growth profiling, strain panel (AID 1159580);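 note: tested at 20 µM; growth read once vehicle control cultures reached saturation at 30 °C; 1 = growth at the plate median or of vehicle wells; lower values mean less growth of the strain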
Settings: S. cerevisiae deletion strains, growth OD

Measured: normalized growth

CC1(C)S[C@@H]2[C@H](NC(=O)[C@H](C(=O)O)c3cccs3)C(=O)N2[C@H]1C(=O)O
inactive: locus YAL021C, strain ccr4, hits give low values 0.996 | locus YAL026C, strain drs2, hits give low values 1.02 | locus YAL030W, strain snc1, hits give low values 1.01 | locus YBL061C, strain skt5, hits give low values 1.01 | locus YBR009C, strain hhf1, hits give low values 1.03 | locus YBR023C, strain chs3, hits give low values 1.01 | locus YBR171W, strain sec66, hits give low values 1.03 | locus YBR231C, strain swc5, hits give low values 1.02 | locus YBR279W, strain paf1, hits give low values 1.01 | locus YCL011C, strain gbp2, hits give low values 1.01 | locus YCL016C, strain dcc1, hits give low values 0.998 | locus YCL061C, strain MRC1, hits give low values 1.01 | locus YCL069W, strain vba3, hits give low values 0.999 | locus YCR088W, strain abp1, hits give low values 0.996 | locus YDL005C, strain med2, hits give low values 1.01 | locus YDL040C, strain nat1, hits give low values 0.999 | locus YDR001C, strain nth1, hits give low values 1 | locus YDR069C, strain doa4, hits give low values 1.04 | locus YDR137W, strain rgp1, hits give low values 1.02 | locus YDR159W, strain sac3, hits give low values 1.01 | locus YDR195W, strain ref2 1.02 | locus YDR297W, strain sur2, hits give low values 1.01 | locus YDR334W, strain swr1, hits give low values 1 | locus YDR335W, strain msn5, hits give low values 1.01 | locus YDR392W, strain spt3, hits give low values 1.01 | locus YEL003W, strain gim4, hits give low values 1.01 | locus YEL037C, strain rad23, hits give low values 0.973 | locus YEL061C, strain CIN8 (second series), hits give low values 0.991 | locus YER015W, strain faa2, hits give low values 1.01 | locus YER016W, strain bim1, hits give low values 1 | locus YER111C, strain swi4, hits give low values 1.01 | locus YER155C, strain BEM2 (second series), hits give low values 1.04 | locus YFR010W, strain ubp6, hits give low values 1 | locus YGL167C, strain pmr1, hits give low values 1.01 | locus YGL173C, strain kem1, hits give low values 1.01 | locus YGL227W, strain vid30, hits give low values 1 | locus YGL240W, strain doc1, hits give low values 1.04 | locus YGL253W, strain hxk2, hits give low values 0.998 | locus YHR013C, strain ard1, hits give low values 1.03 | locus YHR027C, strain rpn1, hits give low values 1 | locus YHR030C, strain SLT2, hits give low values 1.01 | locus YHR079C, strain IRE1, hits give low values 1.02 | locus YHR142W, strain chs7, hits give low values 0.957 | locus YJL092W, strain hpr5, hits give low values 1 | locus YJL095W, strain BCK1 (second series), hits give low values 1 | locus YJL095W, strain BCK1, hits give low values 0.974 | locus YJL115W, strain asf1, hits give low values 1 | locus YJL129C, strain trk1, hits give low values 1.01 | locus YJL154C, strain vps35, hits give low values 0.999 | locus YJL164C, strain tpk1, hits give low values 0.999 | locus YJL166W, strain qcr8, hits give low values 1.01 | locus YJL187C, strain SWE1, hits give low values 1.02 | locus YJR066W, strain TOR1, hits give low values 0.952 | locus YKL160W, strain elf1, hits give low values 1.01 | locus YKR026C, strain gcn3, hits give low values 0.991 | locus YKR091W, strain srl3, hits give low values 1.01 | locus YLL001W, strain dnm1, hits give low values 0.999 | locus YLL026W, hits give low values 1.01 | locus YLL041C, strain sdh2, hits give low values 1.01 | locus YLR027C, strain aat2, hits give low values 1.01 | locus YLR113W, strain HOG1, hits give low values 0.971 | locus YLR221C, strain rsa3, hits give low values 0.989 | locus YLR258W, strain gsy2, hits give low values 1.02 | locus YLR262C, strain YPT6 (second series), hits give low values 0.996 | locus YLR320W, strain mms22, hits give low values 1.01 | locus YLR342W, strain FKS1, hits give low values 1.01 | locus YLR357W, strain rsc2, hits give low values 1.07 | locus YLR370C, strain arc18, hits give low values 1.01 | locus YLR384C, strain iki3, hits give low values 0.994 | locus YML120C, strain ndi1, hits give low values 1.01 | locus YMR058W, strain fet3, hits give low values 1.02 | locus YMR125W, strain sto1, hits give low values 1.03 | locus YMR129W, hits give low values 1 | locus YMR205C, strain PFK2, hits give low values 1.03 | locus YMR231W, strain pep5, hits give low values 1.01 | locus YNL071W, strain lat1, hits give low values 1.01 | locus YNL183C, strain NPR1, hits give low values 0.96 | locus YNL209W, strain ssb2, hits give low values 1.01 | locus YNL248C, strain rpa49, hits give low values 0.991 | locus YNL322C, strain KRE1 (second series), hits give low values 1.01 | locus YNR049C, strain mso1, hits give low values 0.994 | locus YOR001W, strain rrp6, hits give low values 1 | locus YOR070C, strain gyp1, hits give low values 0.999 | locus YOR080W, strain dia2, hits give low values 1.02 | locus YOR083W, strain WHI5, hits give low values 1 | locus YOR106W, strain vam3, hits give low values 1 | locus YOR231W, strain MKK1, hits give low values 1.02 | locus YOR265W, strain rbl2, hits give low values 0.998 | locus YOR270C, strain vph1, hits give low values 1 | locus YOR290C, strain snf2, hits give low values 1.01 | locus YPL051W, strain arl3, hits give low values 1 | locus YPL078C, strain atp4, hits give low values 0.989 | locus YPL106C, strain sse1, hits give low values 1.03 | locus YPL240C, strain hsp82, hits give low values 0.986 | locus YPL256C, strain CLN2, hits give low values 1.03
